Source: PubChem BioAssay
Compounds with a hit are over-represented: about 1.9% of the library has one in this group of screens.
S1P4 ag = activates the human S1P4 receptor. O95977. S1P4-expressing cell line, agonist reporter assay. activation, % at 4.98 µM. actives 0.35% (n = 220,000); in the data active = activation above about 11%;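 also: 0% = DMSO vehicle and 100% = reference agonist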
EP2 antag = blocks the human prostaglandin E2 receptor EP2; P43116; C6 glioma cells expressing human EP2, cAMP TR-FRET; cells stimulated with saturating PGE2; inhibition, % at 25 µM; actives 0.52% (n = 260,000); AID 1422;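 active = percent inhibition above 40 after rounding to a whole number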;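 also: rat C6 glioma host cells with rolipram phosphodiesterase inhibitor present; the protocol text gives 20 µM as final concentration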
S1P4 antagonist = human S1P4 receptor antagonism; S1P4-expressing cells, antagonist mode, reporter read-out; actives 0.26% (n = 220,000); O95977; inhibition, % at 4.98 µM; in the data active = inhibition above about 29%;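 also: 0% = wells stimulated with agonist and 100% = vehicle wells without agonist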
S1P3 antag = S1P3 (human) receptor antagonism. Q99500. CHO S1P3 NFAT-BLA reporter, FRET fluorescence, antagonist mode. inhibition, % at 4.98 µM. actives 0.27% (n = 170,000). AID 485;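 active = inhibition above the plate cutoff, the mean inhibition of test wells on that plate plus 3 SD, cut at about 28% in these data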;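 also: cells challenged with S1P at its EC80 of 0.8 µM; blue over green emission ratio from cleaved BLA substrate after 4 h stimulation; 0% = S1P-stimulated wells and 100% = unstimulated DMSO-only wells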
Target sequence (Q99500 whole entry, looked up): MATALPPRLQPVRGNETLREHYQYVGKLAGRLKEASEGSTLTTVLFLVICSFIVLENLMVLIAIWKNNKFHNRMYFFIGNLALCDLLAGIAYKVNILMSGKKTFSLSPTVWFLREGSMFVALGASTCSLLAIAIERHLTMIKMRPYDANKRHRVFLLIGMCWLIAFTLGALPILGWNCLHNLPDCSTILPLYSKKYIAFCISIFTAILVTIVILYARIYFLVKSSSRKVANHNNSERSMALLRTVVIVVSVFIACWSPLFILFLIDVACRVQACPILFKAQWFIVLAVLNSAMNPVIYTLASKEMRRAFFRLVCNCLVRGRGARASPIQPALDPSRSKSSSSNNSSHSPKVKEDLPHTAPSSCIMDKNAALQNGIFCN
EP2 mod = modulates human prostaglandin E2 receptor EP2 signaling; AID 940; actives 0.83% (n = 260,000); P43116; EP2-expressing cells, cAMP HTRF FRET, PGE2 co-stimulation; induction, % at 25 µM;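 active = compounds whose cAMP rise, as percent of the full-agonist control response, exceeds 60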;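 also: rat C6 glioma line stably carrying human EP2 under a CMV promoter; the protocol text gives 20 µM as final concentration; 100% = response of wells given 1 µM PGE2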
* marks the source's active call; other numbers are inactive results; / = not tested or not shown; ! = not active in a repeat.

SMILES	S1P4 ag	EP2 antag	S1P4 antagonist	S1P3 antag	EP2 mod
CCCCc1c(C)nc2ccc(Br)cc2c1SCCC#N	-1	12	-5	5	56
COc1ccc(/C=C/C(=O)NC(=S)Nc2ccc(S(=O)(=O)Nc3nccnc3OC)cc2)cc1	0	40*	-5	-16	-11
CN(C)Cc1ccc(F)cc1Sc1ccc(Cl)cc1Cl	0	3	11	-33	62*
COCCn1nnnc1C(c1cc2cc(C)ccc2[nH]c1=O)N1CCN(c2ccccc2OC)CC1 (centres undefined)	/	6	/	/	-21
O=C1C2=C(Nc3cc([N+](=O)[O-])ccc3N2)O[C@@H]1c1c[nH]c2ccc(COc3ccccc3)cc12	/	60*	/	/	9
Oc1ccccc1/C=N/Nc1ccnc(SCc2ccccc2)n1	1	9	-12	5	6
CC(C)[C@H](Cn1nc(-c2ccc(F)c(F)c2)ccc1=O)NC(=O)c1ccc(=O)[nH]n1	/	4	/	/	-32
O=C(CN1CCOCC1)Nc1ccccc1C(=O)O	1	126*!	-5	/	-5
Cc1ccc(C(=O)c2no[n+]([O-])c2C(=O)c2ccc(C)cc2)cc1	2	50*	1	10	-45
COc1ccccc1OCc1nnc(SCC(=O)Nc2cccc(Cl)c2)n1C	/	19	/	/	2
Cc1nc([N+](=O)[O-])cn1CCO	/	8	/	/	1
Cc1cc(NC(=O)c2ccc(Cl)cc2)c(C)cc1O	-1	4	7	-4	-19
O=C(/C=C/c1ccccc1)NC1CCSC1=O (centres undefined)	1	7	-17	-25	9
O=C1c2cccc(O)c2C(=O)c2c(O[C@@H]3O[C@H](CO)[C@@H](O)[C@H](O)[C@H]3O)cccc21	/	52*	/	/	-17
CC(=O)c1ccc2c(c1)Nc1ccccc1S2	0	20	-3	-34	-15
COc1ccc(C(=O)c2ccc(N(C)C)cc2)c(OC)c1	1	6	-12	28	-19
CC(=O)Nc1cccc(NC(=O)CSc2nnnn2C(C)C)c1	2	10	-13	-34	11
CCc1ccc(N2C(=O)C3ON(c4ccccc4)C(c4ccco4)C3C2=O)cc1 (centres undefined)	-4	14	-23	-11	49
NC(=O)c1ccc[n+]([C@@H]2O[C@H](COP(=O)([O-])OP(=O)(O)OC[C@H]3O[C@@H](n4cnc5c(N)ncnc54)[C@H](OP(=O)(O)O)[C@@H]3O)[C@@H](O)[C@H]2O)c1	/	10	/	/	71*
N#Cc1ccc(-c2ccc3c(c2)OCO3)nc1SCC(=O)Nc1cc(F)ccc1F	/	12	/	/	16
CC1CCc2c(sc(NC(=O)C(C)C)c2C#N)C1 (centres undefined)	/	7	/	/	11
CC(CCc1nc2ccccc2s1)(c1ccc(O)cc1)c1ccc(O)cc1	/	100*	/	/	-33
N#C[C@H](c1ccccc1)N1CCCN([C@@H](C#N)c2ccccc2)C1c1ccccc1O (some centres undefined)	/	43*	/	/	4
C/C(N[O-])=C(\C)[N+]([O-])=[Co].CC(=N\[O-])/C(C)=N/[O-].O[C@@H]1[CH-]CCCC1.c1ccncc1	/	43*	/	/	-1
Cc1ccc(C)c2[nH]c(=O)c(CN(Cc3ccco3)Cc3nnnn3C3CCCCC3)cc12	/	7	/	/	72*
SMILES	S1P4 ag	EP2 antag	S1P4 antagonist	S1P3 antag	EP2 mod
CC(C)OC(=O)C(C)Nc1n[nH]c(=S)[nH]c1=O (centres undefined)	-1	105*	-11	-10	-46
CCc1nc2sc3c(c2c2nnc(SCC(=O)NCc4ccc5c(c4)OCO5)n12)CCC(C)C3 (centres undefined)	/	14	/	/	80*
CCCCCCCCCCn1c2c(c(=N)c3c1CCC3)CCC2	0	19	-4	/	28
COC(=O)c1c(NC(=O)CN2CCOCC2)sc2c1CCC(C)C2 (centres undefined)	0	5	-5	17	61*
CCOc1ccccc1NC(=O)C(NCC1CCCCC1)c1ccccc1 (centres undefined)	1	9	-7	14	65*
CCCCSC1=C(C#N)C(c2ccccc2C)CC(=O)N1 (centres undefined)	0	10	-5	102*	29
NCC(O)c1ccc(O)c(O)c1 (centres undefined)	/	9	/	/	66*
CC1=C(C#N)c2nc(N)c(C#N)c(C)c2/C1=C\c1cccc(Cl)c1	/	50*	/	/	-144
CC1CCc2c(sc3ncn4c(=O)n(CC(=O)NC(C)C)nc4c23)C1 (centres undefined)	/	/	/	/	-23
CCOC(=O)C1CCN(C(=O)CN(c2cc(Cl)ccc2C)S(C)(=O)=O)CC1	/	8	/	/	27
CC1CCCN(Cn2nc3c4ccccc4ncn3c2=O)C1 (centres undefined)	/	6	/	/	-40
COc1ccc(/C=C/C(=O)NC(=S)Nc2ccc(S(=O)(=O)Nc3nc(C)cc(C)n3)cc2)cc1	/	26	/	/	-119
CCOC(=O)C1=C(C)OC(N)=C(C#N)C1c1cc(SCC)oc1C (centres undefined)	1	3	-5	2	45
